Source: PubChem (several laboratories)
SUMO Mot1 rescue: inhibitors of SUMOylation pathway: yeast Mot1-301 growth rescue. AID 2716. 320,000 tested, 1% active. growth rescue, % at 18.8 µM. S. cerevisiae Mot1-301 growth rescue, ATP luminescence, 38.5C; percent above DMSO median, 100 means doubled;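 active means every valid replicate shows activation above 250% relative to neutral control wells; inactive means the rest, any valid replicate at or below 250%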;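 further: OY570 slx delta 5 strain wells were the positive control but not used for scaling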
AI-2 QS modul: modulates the Vibrio harveyi AI-2 quorum sensing system; Vibrio harveyi JMH597 AI-2 luminescence/OD600 ratio, 9 h; stronger effect = lower value; strain lacks LuxN and CqsS sensors; 0 = neutral-control median; activity change, % at 7.5 µM; 300,000 tested, 0.4% active; in the data active means activity change below about -75%, passing the limit was not always enough;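 further: luminescence divided by OD600 gain over 9 h not by final OD600 alone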
NTR1 ag: NTR1 (human) agonism. P30989. NTR1-U2OS beta-arrestin-GFP spot imaging, agonist mode. activation, % at 20 µM. 330,000 tested, 0.17% active. AID 493036;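 active means activation at or above 40% of the spot to cytoplasm intensity ratio, with at least 20 cells analyzed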;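 further: 0% = DMSO without peptide and 100% = 100 nM NTR1 peptide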
GRIN3A LBD mod: NR3A (human) ligand-binding domain modulation; 340,000 tested, 2.5% active; AID 1259313; Tm shift relative to glycine control, % at 25 µM; NR3A LBD differential scanning fluorimetry, Tm shift; 0% = protein alone, 100% = glycine-bound protein;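 active means melting temperature shift of at least 10% of the positive control shift, at one fixed dose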
H9c2 protect: myocardial damage modulation in H9c2 cells; 360,000 tested, 0.63% active; protection from H2O2 cell death, % at 20 µM; H9c2 cardiomyocytes, H2O2 injury protection, ATPLite, 2 h;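 active means compounds giving at least 50% protection of heart cells from peroxide-induced death in the single-dose screen, raw or plate-pattern-corrected value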;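 further: 0% = DMSO wells with peroxide and 100% = DMSO wells without peroxide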
AHR act: activators of human aryl hydrocarbon receptor; AHR-responsive luciferase reporter cells, luminescence; activation, % at 5 µM; 320,000 tested, 2.5% active; AID 2796; in the data active means activation above about 47%;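 further: 0% = vehicle wells and 100% = reference agonist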
Target sequence (P35869 whole entry, looked up): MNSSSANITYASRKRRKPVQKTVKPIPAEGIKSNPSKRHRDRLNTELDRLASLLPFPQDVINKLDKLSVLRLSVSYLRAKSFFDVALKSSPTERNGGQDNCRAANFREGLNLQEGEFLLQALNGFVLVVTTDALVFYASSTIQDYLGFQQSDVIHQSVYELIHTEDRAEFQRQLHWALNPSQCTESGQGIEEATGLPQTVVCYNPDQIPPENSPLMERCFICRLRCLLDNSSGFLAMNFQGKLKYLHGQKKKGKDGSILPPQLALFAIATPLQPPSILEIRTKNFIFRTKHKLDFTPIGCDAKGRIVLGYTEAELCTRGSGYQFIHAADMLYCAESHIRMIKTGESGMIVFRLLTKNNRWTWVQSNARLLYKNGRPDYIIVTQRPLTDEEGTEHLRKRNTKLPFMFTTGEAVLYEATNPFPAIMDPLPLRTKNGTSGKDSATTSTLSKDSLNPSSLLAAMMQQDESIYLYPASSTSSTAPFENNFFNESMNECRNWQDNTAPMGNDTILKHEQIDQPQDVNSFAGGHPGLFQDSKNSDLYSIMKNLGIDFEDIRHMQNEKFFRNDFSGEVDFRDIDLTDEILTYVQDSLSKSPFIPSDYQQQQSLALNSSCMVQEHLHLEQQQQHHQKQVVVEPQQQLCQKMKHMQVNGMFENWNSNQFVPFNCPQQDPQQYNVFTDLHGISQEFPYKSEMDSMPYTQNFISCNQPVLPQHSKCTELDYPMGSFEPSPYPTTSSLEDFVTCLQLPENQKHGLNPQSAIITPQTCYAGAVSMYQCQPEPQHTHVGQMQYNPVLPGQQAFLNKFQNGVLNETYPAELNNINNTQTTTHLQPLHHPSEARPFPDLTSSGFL
AHR act cf: confirmation of human aryl hydrocarbon receptor activators. shares compounds with AHR act. human cells, AHR-responsive luciferase reporter, luminescence. activation, % at 9 µM. 2,300 tested, 87% active. AID 2845; in the data active means activation above about 49%;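 further: HepG2 hepatoma cells carrying a DRE-driven firefly luciferase reporter; 0% = vehicle wells and 100% = reference agonist wells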
PXR act counter: PXR activation, counter-screen for AHR activators; AID 434939; cell-based PXR reporter, luciferase luminescence; 2,300 tested, 88% active; activation, % at 11.6 µM; shares compounds with AHR act; in the data active means activation above about 11%;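 further: human hepatoma DPX-2 cells expressing full-length human PXR; 0% = DMSO and 100% = reference agonist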
The depositor's hits bear a star; i = inactive; x = no result shown. An excerpt weighted towards active compounds, which were near 6.2% of everything screened.

SMILES	SUMO Mot1 rescue	AI-2 QS modul	NTR1 ag	GRIN3A LBD mod	H9c2 protect	AHR act	AHR act cf	PXR act counter
Cc1ccc(C)c(N2CCN(C(=O)C3CCCN(c4ncnc5c4nc4n5CCCCC4)C3)CC2)c1 (stereo not given)	-3.4	40.2	20.2	-0.1	25.8	-1.6	x	x
Clc1ccc2nc(-c3ccc(Cl)nc3)[nH]c2c1	-6.2	8.1	-0.3	x	-9.9	87.1*	137.9*	0.1
CC1CCCN(C(=O)c2cccc(S(=O)(=O)N3CCCC3)c2)C1 (stereo not given)	6.6	x	-3.3	-1.2	4.2	1.8	x	x
Cc1ccc(N/N=C(\C#N)C(=N)N2CCOCC2)cc1	-8.3	5.0	-1.9	-19.2	-3.1	122.7*	115.3*	16.5*
COc1cccc(NC(=O)c2ccc3c(c2)OCO3)c1	-18.7	x	0.5	6.6	-17.7	134.1*	35.4	26.1*
CCN1CCN(C(=O)CN2C(=O)c3ccccc3S2(=O)=O)CC1	2.9	23.9	0.5	2.6	-0.1	6.3	x	x
COc1ccccc1-c1nnc(-c2ccc(C)cc2)o1	-4.7	11.6	0.8	-1.5	-11.4	80.7*	122.7*	39.2*
CCC(=O)Nc1cc(OC)c(NC(=O)c2ccccc2)cc1OC	12.5	18.7	1.2	-0.6	12.5	81.9*	108.8*	x
O=C(Nc1ccc2c(c1)OCCO2)c1ccccc1	-7.2	11.2	-1.5	-0.7	-16.3	3.1	x	x
Cc1ccccc1C(=O)N1CCC(C(=O)NN2C(=O)NC3(CCC(C)CC3)C2=O)CC1 (stereo not given)	7.1	x	3.0	5.8	1.5	3.2	x	x
S=c1[nH]nc(-c2cc3c(s2)-c2ccccc2CC3)o1	167.5	44.3	0.6	-23.4	-10.3	93.3*	116.1*	23.0*
CC(=O)c1c(C)[nH]c(C(=O)NCCc2ccccc2)c1C	1.1	33.5	-2.7	-1.1	-4.9	116.3*	70.0*	78.8*
CCOC(=O)c1sc(Nc2nc3c(OC)cccc3s2)cc1C	133.2	23.2	36.6	22.1*	-22.2	107.7*	88.1*	60.9*
CCCCN(C(=O)c1cc2c(s1)CCC2)c1c(N)n(CCCC)c(=O)[nH]c1=O	14.9	17.9	1.2	-3.2	-3.8	-0.2	x	x
CCOC(=O)c1ccc2c(c1)nc(-c1ccc(F)cc1)c1nccn12	2.5	7.1	1.5	2.7	-2.1	84.8*	99.5*	24.4*
O=C1C(Cl)=C(NCC2CCCO2)C(=O)N1CCc1ccccc1 (stereo not given)	6.1	20.4	1.6	1.2	1.4	92.4*	90.8*	65.3*
COc1cc(-c2cc(C(=O)Nc3ccc(S(N)(=O)=O)cc3)c3ccccc3n2)cc(OC)c1OC	-9.3	4.1	6.9	0.6	24.3	6.7	x	x
Cc1cccc(C)c1OCCCn1ccnc1	-3.6	7.6	-0.3	2.7	-1.7	135.9*	36.2	16.1*
CCCCOc1ccc(/C=N/NC(=O)c2nnn(-c3nonc3N)c2C)cc1	399.8	13.7	-1.5	6.5	-9.8	-0.9	x	x
COc1cc(NC(=O)c2ccc(C)cc2)ccc1NC(=O)c1cc2ccccc2o1	5.2	4.9	-0.3	7.4	-8.7	4.8	x	x
O=C(NC(=S)Nc1ccccc1N1CCCC1)c1cccc(F)c1	0.5	23.0	8.6	-2.8	6.9	80.1*	90.6*	43.1*
Cc1ccc(S(=O)(=O)c2ccc([N+](=O)[O-])cn2)cc1	80.2	-43.0	14.3	x	-23.3	-1.7	x	x
CCC(=O)N(CCc1ccccc1)Cc1cc2cc3c(cc2[nH]c1=O)OCO3	8.1	28.7	2.2	-1.1	-0.1	91.7*	93.0*	54.1*
CC1Cc2ccccc2N1C(=O)COc1ccc2c(c1)OCO2 (stereo not given)	-24.3	16.9	1.7	-1.0	-3.5	84.0*	95.0*	65.7*
COc1ccc(S(=O)(=O)NNC(=O)c2cc3c4ccccc4n(C)c3s2)cc1	8.5	6.3	0.7	0.1	-3.0	110.1*	98.4*	245.8*
COc1ccc(-c2[nH]c(-c3ccc(C(=O)O)cc3)nc2-c2ccccc2)cc1	-7.4	10.1	1.2	0.8	3.1	-0.6	x	x
NS(=O)(=O)c1cccc(NC(=O)CSc2nnc3n2CCCCC3)c1	18.2	x	4.0	2.4	1.7	1.8	x	x
Cc1ccc([C@H]2C(C(=O)O)=CC[C@@H](c3ccc(C)cc3)N2S(=O)(=O)c2ccccc2C)cc1	x	x	4.4	4.7	10.8	0.3	x	x
